Pf Dd2 inh: qHTS Primary assay for Inhibitors of Plasmodium falciparum Dd2 growth in vitro; P. falciparum Dd2 growth, SYBR Green, 72 h; Potency, µM (doses to about 28.9 µM), hits mostly inhibitors; actives 4.3% (n = 120,000); AID 1347417, 2020; active = well fitted inhibition curve with a large enough effect; also: nearly all actives have a fitted effect of over 65% in size
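Readout: SYBR Green fluorescence, 485 nm excitation, 535 nm emission, after ~16 h lysis at 37C. Before that, Dd2-infected red cells (2.5% hematocrit) grew 72 h with compound, 29 uM top final concentration.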
Of the large screens only hits and unclear results are named; the others gave an inactive call. This excerpt belongs to a sample that is enriched for hits.

COc1ccc(C2Cn3cnc(-c4nc(-c5ccc(SC)cc5)no4)c3CO2)cc1 (centres undefined)	none
Cc1ccc(CN2C(=O)[C@@H]3C[C@@H](O)CN3C3(CN(CC(C)C)C3)C2=O)o1	none
O=C(c1ccccc1)N1CCC(N2CC3CCCN3C2=O)CC1 (centres undefined)	none
CCCc1cc(=O)oc2c3c(ccc12)OCN(Cc1ccccc1OC)C3	Pf Dd2 inh 3.2µM
CCOC(=O)c1cnc2c(C)cc(C)cc2c1Nc1ccccc1OCC	none
Cc1cccc(N2C(=O)CSC23C(=O)N(C)c2ccccc23)c1 (centres undefined)	none
COc1ccc2nc([C@H]3CCN(C(C)C)C3)[nH]c2c1	Pf Dd2 inh 32µM
COCCN1CC(CNc2nc(CCN)nc3sc(C)c(C)c23)CC1=O (centres undefined)	none
CN[C@@H](C)C(=O)N1CC[C@H](NC(=O)c2ccncc2)C[C@H]1C(=O)N[C@@H](Cc1ccc(OC)cc1)C(N)=O	none
Fc1ccc(-c2cc(CC3(NCc4cccc5c4OCO5)COC3)no2)cc1	none
CCc1nc2ccc(C(=O)N3CCN(c4ccc(Cl)cc4)CC3)cc2nc1CC	none
O=C1NCc2ccccc2CC12CCN(Cc1ccc(Cl)s1)C2 (centres undefined)	none
CCCC(=O)N1CC2(CCCN2CC2CC2)Cc2ccccc21 (centres undefined)	Pf Dd2 inh 8.91µM
CCCC(=O)NC(C)C(=O)N1CCN(c2ccccn2)CC1 (centres undefined)	none
COc1cc(NC(=O)Cn2nc3n(c2=O)CCCC3)cc(OC)c1OC	none
CCOc1ccc(C(=O)N2CCC3(CC2)C(=O)N(C)c2ccccc23)cc1OCC	Pf Dd2 inh 13µM
Cc1ccc2nc(Cl)c3cc(C(=O)N4CCCCC4)sc3c2c1	none
COc1ccc(C2Cn3nnc(C(=O)N4CCN(C(=O)c5ccccc5C)CC4)c3CO2)cc1 (centres undefined)	none
Cc1nnc(N2CCCC(C(=O)NCc3ccccc3F)C2)c2nn(-c3ccc(Cl)cc3)c(C)c12 (centres undefined)	none
COc1ccc(C(=O)N[C@@H]2CCC[C@@H]2C(=O)NCc2ccc(OC(C)C)cc2)cc1	none
COC1CCC12CCN(C(=O)c1cc(C)n(C)n1)CC2 (centres undefined)	none
Cc1ccc(CCNC(=O)c2ccc3c(c2)N(Cc2ccccc2)C(=O)c2ccccc2S3=O)cc1 (centres undefined)	none
O=C(NCCC1CCN(C(=O)Nc2ccc(F)cc2F)CC1)C1CCCC1	none
COc1ccc(CN2CC3(C2)C(=O)N(Cc2ccc(C)o2)C(=O)[C@@H]2C[C@@H](O)CN23)c2ccccc12	Pf Dd2 inh 10µM
CCC(=O)N1CCN(c2nc3c(s2)CC(C(=O)N2CCC(C)CC2)CC3)CC1 (centres undefined)	none
O=C(NCc1ccccc1)[C@@H]1Cc2nc[nH]c2CN1Cc1ccc(Cl)cc1	none
CN(Cc1ccc(F)cc1)C(=O)c1ccc(Cl)nc1	none
C#CCNC(=O)C1CCc2nnc(CNC(=O)Nc3cccnc3)n21 (centres undefined)	none
CNC(=O)c1cc(-c2cccnc2)cc2c1OCCN2Cc1cccnc1	none
CC1(C)C(=O)N(Cc2ccccc2F)[C@H]2CN(Cc3ccc4c(c3)CCO4)C[C@H]2[S+]1(=O)[O-]	none
Cn1cc(CN2CCN3C(=O)N(Cc4ccc(F)cc4)C[C@H]3C2)cn1	none
COc1cccc(CC(=O)N2C[C@@H](Oc3ccccc3)C[C@@H]2C(=O)N2CCOCC2)c1	none
O=C(NCC1(COc2cnccn2)C[C@@H](O)[C@@H](O)C1)C1CC1 (some centres undefined)	none
CCCNC(=O)CC1CCCN(c2cn[nH]c(=O)c2)C1 (centres undefined)	none
CN(Cc1ccccc1)C(=O)[C@H]1O[C@H](CCN2CCN(c3ccccc3)CC2)CC[C@@H]1O	Pf Dd2 inh 4.5µM
COCCc1noc(C2CN(C(=O)c3cn(C)cn3)C2)n1	none
O=C(CC1CCN(S(=O)(=O)c2ccccc2F)C1)NCc1ccccc1 (centres undefined)	none
CCn1cnnc1CCNC(=O)c1cc(-c2ccc(C)cc2)nc2ccccc12	none
Cc1ccc(NC(=O)Cn2cc(C(=O)c3ccco3)c3ccccc32)cc1	Pf Dd2 inh 11µM
N#Cc1ccccc1Cn1nnc2c(=O)[nH]c(C3CCCN(S(=O)(=O)c4ccc(F)cc4)C3)nc21 (centres undefined)	none
COc1ccccc1-c1nnc([C@H]2CCN(Cc3ccc(F)cc3)C2)o1	none
COc1ccc(C(=O)Nc2ccc(S(=O)(=O)N(Cc3ccccc3)c3ccccc3)cc2)cc1	none
COc1cccc(C2C(C(=O)Nc3ccccc3)=C(C)Nc3nc(-c4ccccc4)nn32)c1OC (centres undefined)	none
CC(C)c1ccc(S(=O)(=O)c2nnn3c2nc(N2CCCC2)c2sccc23)cc1	none
NC(=O)c1nc(CNC(=O)CC(c2ccccc2)c2cccc(Cl)c2)no1 (centres undefined)	none
Cc1nc(CN2CCN(Cc3cc4n(n3)CCNC4)CC2)cs1	none
c1ccc2c(c1)COC1(CCNC1)CN2CC1CCCCC1 (centres undefined)	Pf Dd2 inh 12.6µM
COc1ccc(NC(=O)CSc2nc3c([nH]c4ccccc43)c(=O)n2-c2ccccc2)c(OC)c1	Pf Dd2 inh 5µM
CC1(c2ccccc2)N(Cc2ccccc2C#N)C(=O)OC12CCN(C(=O)Cc1ccccn1)CC2 (centres undefined)	none
Cc1ncc2c(c1CNC(=O)c1cccc(OC(F)F)c1)CCNC2	none
COc1ccc(C(=O)N2CCC(c3nn(-c4ccc(Cl)cc4)c(=O)[nH]3)CC2)cc1	none
CN(C1CCOCC1)C1CCN(C(=O)C2CCCCC2)CC1	none
Cc1cccc(Cn2c(SCc3ccc(C(=O)NCc4ccccc4F)cc3)nc3cccnc32)c1	none
CC(=O)c1cccc(Nc2c3c(nc4nc(-c5cccs5)nn24)CCCC3)c1	Pf Dd2 inh 11.2µM
Cc1ccc(S(=O)(=O)c2nc(S(=O)(=O)c3ccc(C)cc3)c(NCCCOC(C)C)s2)cc1	Pf Dd2 inh 2.24µM
CCc1nc(-c2c3n(c(=O)n(Cc4cccc(C#N)c4)c2=O)CCCC3)no1	none
COc1ccc(NC(=O)c2c(C)oc3ccc(O)c(CN4CCCC(C)C4)c23)cc1Cl (centres undefined)	Pf Dd2 inh 0.4µM
COc1ccc(CN2C[C@@H](F)[C@@H](OCc3nc4ccc(F)cc4[nH]3)C2)cn1	none
CC(=O)N1CCCc2ccc(NS(=O)(=O)c3ccc(C)c(C)c3)cc21	none
CN(CC1CCN(CCc2ccc(F)cc2)CC1)C1CCN(Cc2cccnc2)CC1	Pf Dd2 inh 6.3µM
Cc1c(CC(=O)NC2CCOC2=O)c2c(n1Cc1ccccc1F)CCCC2=O (centres undefined)	none
CCOC(=O)c1[nH]c(C)c(CCC(=O)Nc2cc(C)ccc2OC)c1C	none
COc1ccc(-c2nnc3n2CCN(C(=O)Cc2ccc(F)cc2)C3)cc1	none
CCOC(=O)c1cccc(NC(=O)c2cc3c(-c4cccc(OC)c4)nn(C)c3s2)c1	none
COCc1cc(C[C@@H]2C[C@H](NCc3cccnc3)C2(C)C)no1	none
COc1ccc2c(c1)CN(C(=O)c1ccnc(Cl)c1)CC[C@H]1COC(=O)N21	none
CC(C)c1ccc(CC(=O)N2CCCc3ncc(C(=O)Nc4cccc(Cl)c4)cc32)cc1	Pf Dd2 inh 12.6µM

From PubChem
